Experimental findings from PubChem BioAssay are described below.

A short description of assay [1]: yeast TOR pathway RPL19A-GFP modulators, primary screen, cell-based, S. cerevisiae, multiplex flow cytometry (AID 1862; in the data active means percent of DMSO control GFP below about 86%;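 further: lower values mimic rapamycin by blocking the RPL19A rise seen in DMSO cells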). The note with it: S. cerevisiae RPL19A-GFP strain, flow cytometry fluorescence, 3 h; at 10 µM; stronger effect = lower value.
Assay [2] in a line: modulators of MEP2-GFP levels in yeast, primary screen, S. cerevisiae, multiplex flow cytometry (AID 1867;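 active means GFP response, as percent of the DMSO control, above the screen-wide mean plus 3 SD, about 139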;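 further: median GFP channel fluorescence of barcode-gated MEP2-GFP cells measured by flow cytometry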). The note with it: S. cerevisiae MEP2-GFP strain, 3 h, at 10 µM, stronger effect = higher value, 100% means same as DMSO wells.
The nature of assay [3]: modulators of CIT2-GFP expression in yeast, primary screen, S. cerevisiae, GFP fusion, multiplex flow cytometry (AID 1870;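 active means percent response above a set limit, the screen-wide mean plus 3 SD, cut at about 130% in these data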;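 further: barcoded CIT2-GFP strain pooled with four other GFP strains with rapamycin as positive control; median GFP fluorescence per well over plate mean of DMSO wells so 100% = DMSO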). The note with it: 3 h, at 10 µM, stronger effect = higher value.
A short description of assay [4]: modulators of LAP4-GFP expression in yeast, primary screen, S. cerevisiae, multiplex flow cytometry (AID 1873;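 active means GFP signal, as percent of the solvent control, above the screen mean plus 3 SD, about 149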). The following applies: 3 h, at 10 µM, stronger effect = higher value.
Assay [5] in a line: modulators of AGP1-GFP expression in yeast TOR pathway, primary screen, cell-based, multiplex flow cytometry, S. cerevisiae (AID 1887;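 active means GFP signal above the screen-wide mean plus 3 SD, that is over about 124.5% of the solvent control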;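 further: AGP1-GFP fusion strain of S. cerevisiae within a five-strain barcoded multiplex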). The following applies: 3 h, at 10 µM, stronger effect = higher value.
A short description of assay [6]: inhibitors of CD8+ T cell-vesicle binding, pilot screen, LFA-1/ICAM-1 modulator project, MLPCN validation set, flow cytometry (AID 2523;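 active means response below a set limit, under 55% cells CD8-positive and vesicle-bound, and CD8 cells' 90th-percentile brightness under 279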;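 on vesicle binding response: mean PE anti-B7-1 fluorescence of CD8+ cells relative to row control; 100% = QL9-loaded vesicles with DMSO vehicle in the same plate row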). The following applies: 2C mouse CD8+ T cells, at 7 µM, stronger effect = lower value; double positive events: measured here: CD8+/vesicle+ event percentage.
Assay [7] concerns the target Integrin beta-1 (Homo sapiens) + Integrin alpha-4 (Homo sapiens) (UniProt P13612+P05556). Kind of assay: inhibition of HUTS-21 binding to VLA-4, pilot screen, VLA-4 allosteric modulator project, U937 cells, HUTS-21 mAb, flow cytometry, validation set (AID 2674;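 active means inhibition above 50%, about 3 SD of the validation set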;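 further: antibody binding induced by the VLA-4 ligand LDV present at three times its Kd; 0% = LDV ligand with antibody and no compound and 100% = antibody without LDV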). The following applies: HUTS-21 LIBS mAb binding, at 6.7 µM, stronger effect = higher value, binding induced by LDV ligand.

The nature of assay [8]: superoxide lowering in aged yeast cells, pilot screen, validation compound set (AID 2706;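 active means superoxide response below 65% of plate, a cut near 3 SD across the whole screen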;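 further: yeast exposed to compound for one week at 30 degrees C before staining; 100% = mean of all compound wells on the same plate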). The note with it: S. cerevisiae aging, superoxide DHE fluorescence; at 10 µM; stronger effect = lower value.
In assay [9] the target is Beta-adrenergic receptor kinase 1 (Homo sapiens) (UniProt P25098). Description: GRK2 binders displacing RNA aptamer, biochemical, validation, human GRK2, bead flow cytometry (AID 488806;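 active means aptamer binding inhibition above 30%, about 3 SD of noise from non-fluorescent compounds; inactive means inhibition at or below 30%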). The following applies: bead-bound GRK2, FAM-aptamer displacement, at 10 µM, stronger effect = higher value.
Chain of Beta-adrenergic receptor kinase 1 (Homo sapiens) (P25098 whole entry, looked up): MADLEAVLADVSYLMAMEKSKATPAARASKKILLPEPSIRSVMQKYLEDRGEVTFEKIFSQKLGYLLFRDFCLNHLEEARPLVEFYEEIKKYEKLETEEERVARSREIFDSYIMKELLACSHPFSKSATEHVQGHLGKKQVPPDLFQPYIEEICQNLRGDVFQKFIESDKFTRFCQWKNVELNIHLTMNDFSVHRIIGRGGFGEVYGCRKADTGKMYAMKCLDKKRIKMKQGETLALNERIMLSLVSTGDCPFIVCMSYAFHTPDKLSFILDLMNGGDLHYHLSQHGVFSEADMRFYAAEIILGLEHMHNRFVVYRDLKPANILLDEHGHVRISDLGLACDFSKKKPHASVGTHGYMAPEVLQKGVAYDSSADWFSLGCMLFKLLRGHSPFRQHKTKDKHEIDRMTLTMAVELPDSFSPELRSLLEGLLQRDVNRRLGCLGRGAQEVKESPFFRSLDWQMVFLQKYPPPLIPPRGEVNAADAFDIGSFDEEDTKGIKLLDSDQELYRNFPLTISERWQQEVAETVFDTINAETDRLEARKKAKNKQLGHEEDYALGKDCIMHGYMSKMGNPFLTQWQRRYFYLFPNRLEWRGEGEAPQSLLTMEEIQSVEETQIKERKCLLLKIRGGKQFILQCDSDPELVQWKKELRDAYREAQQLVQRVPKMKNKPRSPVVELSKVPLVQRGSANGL
Assay [10] concerns the target Beta-2 adrenergic receptor (Homo sapiens) (UniProt P07550). Description: beta2AR agonists driving receptor internalization, pilot screen, cell-based, FAP fluorogen, flow cytometry, validation set (AID 504459;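 active means percent response above 42, roughly 3 SD of non-fluorescent test compounds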;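 further: agonist-driven loss of surface beta2AR via internalization measured by FAP dye flow cytometry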). The note with it: Am2.2-beta2AR cells, FAP surface receptor flow cytometry; at 10 µM; stronger effect = higher value.
Assay [11] addresses AP-2 complex subunit beta (Homo sapiens) (UniProt P63010). Description: inhibitors of arrestin peptide binding to AP2, pilot screen, biochemical, validation set, GST-AP2 beads, flow cytometry (AID 504541;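 active means inhibition above 54%, about 3 SD of non-fluorescent compounds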;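 further: AP2 carries R879A mutation and is captured from E. coli lysate; bead-bound FITC arrestin peptide fluorescence measuring arrestin peptide binding to AP2; 0% = DMSO wells and 100% = excess unlabeled arrestin peptide control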). The following applies: FITC arrestin peptide, at 10 µM, stronger effect = higher value, AP2 beta2 appendage fragment, R879A mutant.
Assay [12] is described as follows: yeast V-ATPase proton transport modulators, S. cerevisiae, pHLuorin, HTS validation (AID 504600; in the data active means response above about 15%;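 further: plate controls were DMSO for no effect and reference compound for full effect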). The note with it: S. cerevisiae pHLuorin cytosolic pH, at 10 µM, stronger effect = higher value.
Assay [13] relates to anti-desmoglein-3 scFv antibody binding to human DSG3. Description: inhibitors of anti-DSG3 scFv binding to DSG3, pilot screen, biochemical, validation compound set, bead-based, flow cytometry (AID 588368;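 active means binding below the plate cutoff, the plate median minus 3 SD, with a reading above zero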;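 further: signal is the median channel fluorescence of bead-bound GFP antibody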). The following applies: Protein G beads, DSG3-Fc, scFv-GFP binding, at 10 µM, stronger effect = lower value.
The nature of assay [14]: inhibitors of fungal efflux pumps CDR1, CDR2, MDR1, pilot screen, validation compound set, multiplex, phenotypic (AID 588506;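 active means efflux inhibition above 0.42, the validation set average plus 4 SD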;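 further: Nile Red retained in cells so higher fluorescence means more efflux inhibition; 0 = negative control wells and 1 = enniatin B 25 µM full block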). The note with it: S. cerevisiae pump-expressing triplex, Nile Red efflux flow cytometry; at 10 µM; stronger effect = higher value; the pumps come from Candida albicans.
In assay [15] the target is ATP-binding cassette sub-family B member 6 (Homo sapiens) (UniProt Q9NP58). Description: ABCB6 transporter inhibitors, pilot screen, K562-ABCB6 cells, flow cytometry, validation set (AID 588550).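 Further: 0% = DMSO wells and 100% = benzethonium chloride 70 µM positive control.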 The note with it: K562-ABCB6 porphyrin accumulation, 1 h, at 10 µM, stronger effect = higher value.
Chain of ATP-binding cassette sub-family B member 6 (Homo sapiens) (Q9NP58 whole entry, looked up): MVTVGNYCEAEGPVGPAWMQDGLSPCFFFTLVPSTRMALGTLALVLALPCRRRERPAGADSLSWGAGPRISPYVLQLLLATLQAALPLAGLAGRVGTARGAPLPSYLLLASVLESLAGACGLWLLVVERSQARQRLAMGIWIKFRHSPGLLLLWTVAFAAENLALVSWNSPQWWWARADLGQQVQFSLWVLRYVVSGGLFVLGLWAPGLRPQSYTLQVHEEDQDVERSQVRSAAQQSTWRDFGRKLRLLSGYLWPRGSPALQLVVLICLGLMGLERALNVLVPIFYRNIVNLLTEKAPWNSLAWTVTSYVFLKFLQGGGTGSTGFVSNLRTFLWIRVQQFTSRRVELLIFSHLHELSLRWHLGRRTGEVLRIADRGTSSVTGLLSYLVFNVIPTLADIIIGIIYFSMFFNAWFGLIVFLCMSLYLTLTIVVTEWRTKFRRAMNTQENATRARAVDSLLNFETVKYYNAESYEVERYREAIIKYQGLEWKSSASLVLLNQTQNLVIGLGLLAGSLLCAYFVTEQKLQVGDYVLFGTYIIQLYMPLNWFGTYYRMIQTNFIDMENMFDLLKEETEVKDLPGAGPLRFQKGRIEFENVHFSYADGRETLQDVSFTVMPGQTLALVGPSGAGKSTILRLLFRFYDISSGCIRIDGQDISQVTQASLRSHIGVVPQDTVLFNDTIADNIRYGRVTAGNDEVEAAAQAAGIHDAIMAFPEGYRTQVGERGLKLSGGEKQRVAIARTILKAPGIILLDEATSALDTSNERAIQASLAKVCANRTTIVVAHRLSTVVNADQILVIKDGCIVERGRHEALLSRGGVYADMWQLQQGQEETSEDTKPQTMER
Assay [16] in a line: promoters of myeloid differentiation in arrested cells, primary screen, cell-based, GFP/MAC1 double positive, flow cytometry, validation set (AID 588685;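 active means differentiation response of at least 50%, scaled between solvent and reference control, from cells with both markers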;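 further: compound exposure lasts four days before antibody staining and flow analysis; 0% = DMSO wells and 100% = 5 µM fulvestrant positive control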). The note with it: ER-HoxA9 marrow cells, stronger effect = higher value, normalized: vehicle 0, fulvestrant 100.

Results filed as inconclusive are left out. Activity calls are given as the source filed them.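 How the source made its calls, unless noted: active means inhibition above the screen-wide mean plus 3 SD, about 51%; inactive means the rest.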

Chain of Beta-2 adrenergic receptor (Homo sapiens) (P07550 whole entry, looked up): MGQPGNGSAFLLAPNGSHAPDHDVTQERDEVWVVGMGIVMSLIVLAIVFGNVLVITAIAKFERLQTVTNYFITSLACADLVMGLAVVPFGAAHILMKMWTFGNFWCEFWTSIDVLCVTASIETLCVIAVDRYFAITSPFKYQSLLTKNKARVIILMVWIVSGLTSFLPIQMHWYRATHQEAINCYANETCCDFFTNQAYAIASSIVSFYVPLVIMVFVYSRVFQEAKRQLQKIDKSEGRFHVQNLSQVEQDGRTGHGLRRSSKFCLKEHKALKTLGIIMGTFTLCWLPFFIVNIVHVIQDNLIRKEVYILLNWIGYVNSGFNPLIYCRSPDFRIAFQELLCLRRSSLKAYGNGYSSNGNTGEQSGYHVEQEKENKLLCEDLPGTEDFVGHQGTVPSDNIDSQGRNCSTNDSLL
Chain of Integrin beta-1 (Homo sapiens) + Integrin alpha-4 (Homo sapiens) (P05556 whole entry, looked up): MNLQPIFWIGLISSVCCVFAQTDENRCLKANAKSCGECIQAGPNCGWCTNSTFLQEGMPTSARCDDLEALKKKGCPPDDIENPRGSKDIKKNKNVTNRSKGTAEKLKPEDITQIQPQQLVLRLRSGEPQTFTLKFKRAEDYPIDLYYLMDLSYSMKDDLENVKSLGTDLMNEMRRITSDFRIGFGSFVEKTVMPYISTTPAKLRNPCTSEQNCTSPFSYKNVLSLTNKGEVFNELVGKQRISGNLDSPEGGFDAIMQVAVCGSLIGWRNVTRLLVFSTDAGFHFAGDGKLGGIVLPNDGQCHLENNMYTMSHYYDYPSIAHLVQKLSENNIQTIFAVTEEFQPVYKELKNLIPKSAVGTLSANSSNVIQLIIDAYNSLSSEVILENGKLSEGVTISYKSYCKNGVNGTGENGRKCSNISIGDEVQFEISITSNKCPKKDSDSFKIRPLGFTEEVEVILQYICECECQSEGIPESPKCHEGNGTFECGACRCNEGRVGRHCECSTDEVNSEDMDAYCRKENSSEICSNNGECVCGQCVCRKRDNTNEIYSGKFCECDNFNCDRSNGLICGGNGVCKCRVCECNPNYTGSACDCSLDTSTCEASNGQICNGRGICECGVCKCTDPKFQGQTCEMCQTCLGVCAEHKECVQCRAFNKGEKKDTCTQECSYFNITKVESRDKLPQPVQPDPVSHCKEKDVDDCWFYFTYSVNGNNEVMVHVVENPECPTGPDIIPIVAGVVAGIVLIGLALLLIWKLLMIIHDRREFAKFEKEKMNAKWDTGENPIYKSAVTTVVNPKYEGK
Chain of Integrin beta-1 (Homo sapiens) + Integrin alpha-4 (Homo sapiens) (P13612 whole entry, looked up): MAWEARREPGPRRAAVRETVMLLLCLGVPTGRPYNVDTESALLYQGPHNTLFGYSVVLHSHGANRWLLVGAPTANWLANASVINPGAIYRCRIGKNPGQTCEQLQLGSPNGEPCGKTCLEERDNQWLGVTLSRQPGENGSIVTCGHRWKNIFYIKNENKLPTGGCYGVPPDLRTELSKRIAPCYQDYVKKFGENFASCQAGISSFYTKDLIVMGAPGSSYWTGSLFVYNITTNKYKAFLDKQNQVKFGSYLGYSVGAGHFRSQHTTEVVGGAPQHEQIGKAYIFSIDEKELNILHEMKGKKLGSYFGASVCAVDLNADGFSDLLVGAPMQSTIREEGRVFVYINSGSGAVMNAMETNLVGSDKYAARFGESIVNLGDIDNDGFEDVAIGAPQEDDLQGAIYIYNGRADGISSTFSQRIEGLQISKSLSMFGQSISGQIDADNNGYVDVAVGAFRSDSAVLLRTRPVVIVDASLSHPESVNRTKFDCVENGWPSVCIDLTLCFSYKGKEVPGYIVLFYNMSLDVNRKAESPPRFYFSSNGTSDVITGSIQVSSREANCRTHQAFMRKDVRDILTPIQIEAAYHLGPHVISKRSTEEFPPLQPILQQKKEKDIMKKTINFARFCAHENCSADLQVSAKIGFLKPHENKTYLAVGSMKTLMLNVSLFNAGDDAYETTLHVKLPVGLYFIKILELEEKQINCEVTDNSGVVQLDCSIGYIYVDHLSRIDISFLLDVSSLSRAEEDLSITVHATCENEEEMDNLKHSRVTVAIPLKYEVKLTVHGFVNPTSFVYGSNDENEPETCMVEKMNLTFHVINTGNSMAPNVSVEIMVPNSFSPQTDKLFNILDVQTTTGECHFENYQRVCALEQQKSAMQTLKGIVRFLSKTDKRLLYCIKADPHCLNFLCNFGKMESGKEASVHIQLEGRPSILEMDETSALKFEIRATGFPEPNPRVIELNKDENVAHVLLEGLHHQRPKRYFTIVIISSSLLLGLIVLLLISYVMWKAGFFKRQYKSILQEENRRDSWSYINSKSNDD
Chain of AP-2 complex subunit beta (Homo sapiens) (P63010 whole entry, looked up, the tested form may be a part, one chain of several): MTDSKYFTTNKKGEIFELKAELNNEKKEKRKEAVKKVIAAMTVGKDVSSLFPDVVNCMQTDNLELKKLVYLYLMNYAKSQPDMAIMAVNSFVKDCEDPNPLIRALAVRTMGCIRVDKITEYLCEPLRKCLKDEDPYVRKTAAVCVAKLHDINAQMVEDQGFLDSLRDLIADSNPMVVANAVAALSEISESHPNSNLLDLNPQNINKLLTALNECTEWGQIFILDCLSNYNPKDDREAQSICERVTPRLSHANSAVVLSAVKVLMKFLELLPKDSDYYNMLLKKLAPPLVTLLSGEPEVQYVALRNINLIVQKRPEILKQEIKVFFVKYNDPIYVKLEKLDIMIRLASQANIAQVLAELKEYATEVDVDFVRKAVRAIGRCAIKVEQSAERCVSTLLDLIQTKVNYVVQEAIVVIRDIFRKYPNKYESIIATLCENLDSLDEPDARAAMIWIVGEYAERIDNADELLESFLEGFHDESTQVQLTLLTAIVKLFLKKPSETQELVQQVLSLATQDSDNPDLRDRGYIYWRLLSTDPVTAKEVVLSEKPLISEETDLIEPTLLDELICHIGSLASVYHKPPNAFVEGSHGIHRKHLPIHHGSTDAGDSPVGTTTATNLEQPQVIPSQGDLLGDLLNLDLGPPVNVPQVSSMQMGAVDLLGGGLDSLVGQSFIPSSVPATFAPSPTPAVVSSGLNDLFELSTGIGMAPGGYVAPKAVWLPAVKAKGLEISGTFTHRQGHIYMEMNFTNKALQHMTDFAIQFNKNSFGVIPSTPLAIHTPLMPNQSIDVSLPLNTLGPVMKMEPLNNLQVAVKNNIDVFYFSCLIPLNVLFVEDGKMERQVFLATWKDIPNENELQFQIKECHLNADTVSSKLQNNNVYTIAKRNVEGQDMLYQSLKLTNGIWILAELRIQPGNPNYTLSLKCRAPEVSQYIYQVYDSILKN

Regarding `O=C(CNC(=O)OCc1ccccc1)Oc1cc2oc(=O)cc(-c3ccccc3)c2cc1Cl`, in assay [1], the percent of DMSO control GFP was 97.5% (inactive). The GFP response vs DMSO in [2] and in [4] was 107% (inactive) in each case. Moreover, the percent response of DMSO control in [3] was 111% (inactive). In addition, the GFP response, % of DMSO in [5] is 71.1% (inactive). Moreover, the double positive events in assay [6] is 61.1%. The vesicle binding response in [6] was 423% (inactive). Besides, the inhibition is -0.27% (inactive) in assay [7], 12.8% (inactive) in [11] and 1% (inactive) in assay [15]. The superoxide response (% of plate) in [8] is 207% (inactive). Moreover, in [9], the aptamer binding inhibition was 8% (inactive). The response was -13.2% (inactive) in [10] and -27.5% (inactive) in assay [12]. Also, in [13], the binding (% of control) was 103% (inactive). The efflux inhibition (fraction of control) in assay [14] is -0.09 (inactive). For the same molecule, the differentiation response in assay [16] is -4% (inactive).

Take `Cc1cc(NS(=O)(=O)c2ccc(N)cc2)no1`: the percent of DMSO control GFP in assay [1] was 103% (inactive). Further, the values for the GFP response vs DMSO in assay [2] and in assay [4] were 98.7% (inactive) and 102% (inactive), respectively. In addition, the percent response of DMSO control in assay [3] was 107% (inactive). Besides, in assay [5], the GFP response, % of DMSO was 113% (inactive). Moreover, in assay [6], the double positive events is 63.3%. In addition, the vesicle binding response in assay [6] was 121% (inactive). For the same molecule, the inhibition in assay [7] is 15% (inactive); in assay [11], -2.38% (inactive); in assay [15], 4% (inactive). For the same molecule, the superoxide response (% of plate) in assay [8] is 99.6% (inactive). Also, the aptamer binding inhibition in assay [9] is -1% (inactive). Also, the response in assay [10] was 5.64% (inactive); in assay [12], -1.68% (inactive). The binding (% of control) in assay [13] is 99.2% (inactive). Also, in [14], the efflux inhibition (fraction of control) is -0.16 (inactive). The differentiation response in assay [16] is -11.9% (inactive).

Take `COc1cc(CC(=O)NCCc2ccc(S(N)(=O)=O)cc2)cc(OC)c1OC`: the percent of DMSO control GFP in assay [1] was 104% (inactive). The GFP response vs DMSO in [2] was 103% (inactive); in assay [4], 114% (inactive). In addition, in assay [3], the percent response of DMSO control was 102% (inactive). The GFP response, % of DMSO in assay [5] was 111% (inactive). For the same molecule, the double positive events in assay [6] came to 66.9%. Further, in assay [6], the vesicle binding response is 177% (inactive). For the same molecule, the inhibition is 1.44% (inactive) in assay [7], -9.64% (inactive) in assay [11] and 4% (inactive) in assay [15]. Further, in assay [8], the superoxide response (% of plate) was 95.2% (inactive). Also, the aptamer binding inhibition in assay [9] was -4% (inactive). The response in assay [10] is -8.65% (inactive); in assay [12] it was 0.1% (inactive). For the same molecule, in assay [13], the binding (% of control) was 114% (inactive). Also, the efflux inhibition (fraction of control) in [14] was -0.04 (inactive). Moreover, the differentiation response in assay [16] is 0.92% (inactive).

For `CS(=O)(=O)Nc1ccc([N+](=O)[O-])cc1Oc1ccccc1`, the percent of DMSO control GFP in [1] was 95.5% (inactive). In addition, the results for the GFP response vs DMSO in assay [2] and in assay [4] were 97.6% (inactive) and 115% (inactive), respectively. The percent response of DMSO control in [3] is 96.4% (inactive). In addition, in assay [5], the GFP response, % of DMSO is 115% (inactive). For the same molecule, the double positive events in [6] amounted to 62.2%. In addition, in [6], the vesicle binding response is 188% (inactive). The inhibition was -8.78% (inactive) in assay [7], -2.11% (inactive) in assay [11] and 5% (inactive) in assay [15]. The superoxide response (% of plate) in [8] is 106% (inactive). Besides, in assay [9], the aptamer binding inhibition is 3% (inactive). In addition, the results for the response in assay [10] and in assay [12] were -35% (inactive) and 2.46% (inactive), respectively. Also, in assay [13], the binding (% of control) was 106% (inactive). In addition, in assay [14], the efflux inhibition (fraction of control) is -0.09 (inactive). For the same molecule, the differentiation response in [16] was -8.93% (inactive).
